Laboratory results taken from PubChem BioAssay (NCATS).
Inconclusive results are not listed. A call without a number means that no potency is given here. Calls of active or inactive are those of the source. Calls follow the shape of the dose curve; as a rule, active = well fitted curve in the direction sought with a large enough effect; inconclusive = small, poorly fitted or top-dose-only effect, or another doubt; inactive = no such curve, though single readings can be large; an effect the other way counts as inactive or inconclusive.

Each molecule was assayed against Aldehyde dehydrogenase, mitochondrial (Homo sapiens) (UniProt P05091) (assay: qHTS for Inhibitors of the Aldehyde Dehydrogenase Family (ALDH2) Primary screen (AID 2061308; also: nearly all actives have a fitted effect of over 55% in size)). Conditions: ALDH2 enzyme inhibition qHTS, 1536-well; series mostly up to 56 µM.

Q: `COc1ccc2nc(-c3ccc(F)cc3Cl)sc2c1` was tested. Which Potency did it give?
A: inactive

Q: Which Potency does the source give for `FC(F)(F)c1ccccc1-c1nc(NCc2ccc(-c3ccncc3)cc2)c2ccccc2n1` here?
A: inactive

Q: For `CCN(CC)CCCCn1c(-c2ccccc2)nc2c(Nc3ccccc3)nc(C)nc21`, which Potency is on record?
A: inactive

Q: How did the Potency turn out when `CCCCNc1nc(C)nc2c1nc(-c1ccccc1)n2CCN1CCCC1` was run?
A: inactive

Q: With `O=S(=O)(c1ccc2c(c1)OCCO2)N1C[C@@H]2C[C@H]1CN2S(=O)(=O)c1c(F)cccc1F` as the molecule, how does the Potency read?
A: inactive

Q: Which Potency does the source give for `CCCn1c(C)nc2c(NCC(C)(C)CN(C)C)nc(C)nc21` here?
A: inactive

Q: Which Potency does the source give for `CC(=O)c1ccc(N2CCN(S(=O)(=O)c3ccc4c(c3)OCC(=O)N4)CC2)cc1` here?
A: inactive

Q: For `O=C1CCCC2=C1C(c1[nH]ncc1Cl)N=C(Nc1ccccc1)N2` (stereo not given), which Potency is on record?
A: inactive

Q: Which Potency does the source give for `CCN1CCN(c2cccc(Nc3nn4c(=O)c5ccccc5nc4s3)c2)CC1` here?
A: inactive

Q: How did the Potency turn out when `Cc1ccnc(NC(=S)N2CCN(c3cccc(C(F)(F)F)c3)C2)c1` was run?
A: inactive

Q: `CS(=O)(=O)Nc1ccc(-c2nc(NCc3ccc(-c4ccnc(C(F)(F)F)c4)cc3)c3ccccc3n2)cc1` was tested. Which Potency did it give?
A: inactive

Q: Which Potency does the source give for `COCCNC(=O)Nc1ccc2nc(-c3cccs3)c(-c3cccs3)nc2c1` here?
A: inactive

Q: `CC(C)(C)OC(=O)N[C@@H](Cc1ccc(OS(=O)(=O)c2cccc3cnccc23)cc1)C(=O)N1CCCN(C(=O)OC(C)(C)C)CC1` was tested. Which Potency did it give?
A: inactive

Q: With `CC(C)(C)N=Cc1c(-c2ccccc2)no[n+]1[O-]` as the molecule, how does the Potency read?
A: inactive

Q: With `Cc1ccc(-c2cc(C(=O)NCc3ccccc3)c3ccccc3n2)cc1C` as the molecule, how does the Potency read?
A: inactive

Q: How did the Potency turn out when `Cc1noc(C)c1-c1ccc2ncnc(NCc3ccccc3F)c2c1` was run?
A: inactive

Q: Which Potency does the source give for `O=C(OCC#CCSc1nnc(-c2ccc3ccccc3c2)o1)c1ccc(F)c(F)c1` here?
A: inactive

Q: For `Cc1ccc(S(=O)(=O)Nc2ccccc2C(=O)Nc2nc(-c3ccccc3)cs2)cc1`, which Potency is on record?
A: inactive

Q: How did the Potency turn out when `Cc1ccc(S(=O)(=O)Nc2cnccc2C(=O)Nc2nc(-c3ccc(-c4ccccc4)cc3)cs2)cc1` was run?
A: inactive

Q: For `O=[S+]([O-])(c1ccc2c(c1)OCCO2)N1CCN([S+](=O)([O-])c2c(F)cc(O)cc2F)CC1`, which Potency is on record?
A: inactive

Q: How did the Potency turn out when `O=C(Nc1ccc(-c2nc3ccccc3[nH]2)cc1)c1ccc(C(F)(F)F)cc1` was run?
A: inactive

Q: `CCCN(CCC)C(=O)C(CCC(=O)OCCCN1CCN(CCOC(=O)Cc2c(C)n(C(=O)c3ccc(Cl)cc3)c3ccc(OC)cc23)CC1)NC(=O)c1ccccc1` (stereo not given) was tested. Which Potency did it give?
A: inactive

Q: Which Potency does the source give for `CCOC(=O)CCc1cc(F)c(S(=O)(=O)N2CCN(S(=O)(=O)c3ccc4c(c3)OCCO4)CC2)cc1F` here?
A: inactive

Q: Which Potency does the source give for `Cc1cccc(CNc2ncnc3ccc(-c4ccccc4Cl)cc23)c1` here?
A: inactive

Q: Which Potency does the source give for `CCNC(=O)c1ccc(-c2ccc3ncnc(NCc4ccc(C)o4)c3c2)o1` here?
A: inactive

Q: `O=C(Cc1ccccc1)Nc1nnc(-c2ccncc2)s1` was tested. Which Potency did it give?
A: inactive

Q: Which Potency does the source give for `O=C(OCC#CCSc1nnc(-c2ccc3ccccc3c2)o1)c1ccc(OC(F)(F)F)cc1` here?
A: inactive

Q: Which Potency does the source give for `Cc1c(P(=S)(c2ccccc2)c2ccccc2)c2ccccc2n1CCc1ccccc1` here?
A: inactive

Q: Which Potency does the source give for `O=C(OCC#CCSc1nnc(-c2cccc3ccccc23)o1)C1CCC1` here?
A: inactive

Q: `COc1cc(-c2csc(N3CCC(C(N)=O)CC3)n2)cc(OC)c1OC` was tested. Which Potency did it give?
A: inactive

Q: Which Potency does the source give for `FC(F)(F)c1cccc(-c2nc(NCc3ccc(-c4cccnc4)cc3)c3ccccc3n2)c1` here?
A: inactive

Q: With `S=c1[nH]c2ccccc2n1CCc1ccccc1` as the molecule, how does the Potency read?
A: inactive

Q: Which Potency does the source give for `CCCn1ncc(CN2CCCC(C(=O)c3cccc(OC(C)C)c3)C2)c1C` (stereo not given) here?
A: inactive

Q: Which Potency does the source give for `CC(C)c1ccccc1-c1nc(NCc2ccc(-c3cccnc3)cc2)c2sccc2n1` here?
A: inactive

Q: `COc1cccc(CNc2ccc(S(=O)(=O)Nc3nc4c(C)cccc4s3)cc2)c1O` was tested. Which Potency did it give?
A: inactive

Q: Which Potency does the source give for `O=C1c2ccccc2C(=O)N1Cc1ccccc1` here?
A: inactive

Q: With `COC1CC(O[C@H]2CC[C@]3(C)C4CC[C@]5(C)C(C6=CC(=O)OC6)=CCC56OC46CC[C@@H]3C2)OC(C)C1O[C@@H]1O[C@H](CO[C@@H]2O[C@H](CO)[C@@H](O)[C@H](O)[C@H]2O)[C@@H](O)[C@H](O)[C@H]1O` (stereo not given in full) as the molecule, how does the Potency read?
A: inactive

Q: `COc1cccc(NC(=S)N2CCN(c3ccc(C(F)(F)F)cc3[N+](=O)[O-])CC2)n1` was tested. Which Potency did it give?
A: inactive

Q: Which Potency does the source give for `COC(=O)c1ccccc1NC(=O)c1ccc(C#N)cc1` here?
A: inactive

Q: For `CCN(CC)CCCCn1c(-c2ccccc2)nc2c(NCCOC)nc(C)nc21`, which Potency is on record?
A: inactive

These molecules were tested against Retinaldehyde dehydrogenase 3 (Homo sapiens) (UniProt P47895) (assay: qHTS for Inhibitors of the Aldehyde Dehydrogenase Family (ALDH1A3) Primary screen (AID 2061315)). Conditions: ALDH inhibition qHTS; series mostly up to 56 µM.

Q: How did the Potency turn out when `COc1ccc2nc(-c3ccc(F)cc3Cl)sc2c1` was run?
A: inactive

Q: For `FC(F)(F)c1ccccc1-c1nc(NCc2ccc(-c3ccncc3)cc2)c2ccccc2n1`, which Potency is on record?
A: inactive

Q: With `CCN(CC)CCCCn1c(-c2ccccc2)nc2c(Nc3ccccc3)nc(C)nc21` as the molecule, how does the Potency read?
A: inactive

Q: For `CCCCNc1nc(C)nc2c1nc(-c1ccccc1)n2CCN1CCCC1`, which Potency is on record?
A: inactive

Q: `O=S(=O)(c1ccc2c(c1)OCCO2)N1C[C@@H]2C[C@H]1CN2S(=O)(=O)c1c(F)cccc1F` was tested. Which Potency did it give?
A: inactive

Q: Which Potency does the source give for `CCCn1c(C)nc2c(NCC(C)(C)CN(C)C)nc(C)nc21` here?
A: inactive

Q: For `CC(=O)c1ccc(N2CCN(S(=O)(=O)c3ccc4c(c3)OCC(=O)N4)CC2)cc1`, which Potency is on record?
A: inactive

Q: Which Potency does the source give for `O=C1CCCC2=C1C(c1[nH]ncc1Cl)N=C(Nc1ccccc1)N2` (stereo not given) here?
A: inactive

Q: Which Potency does the source give for `CCN1CCN(c2cccc(Nc3nn4c(=O)c5ccccc5nc4s3)c2)CC1` here?
A: inactive

Q: With `Cc1ccnc(NC(=S)N2CCN(c3cccc(C(F)(F)F)c3)C2)c1` as the molecule, how does the Potency read?
A: inactive

Q: How did the Potency turn out when `CS(=O)(=O)Nc1ccc(-c2nc(NCc3ccc(-c4ccnc(C(F)(F)F)c4)cc3)c3ccccc3n2)cc1` was run?
A: inactive

Q: `COCCNC(=O)Nc1ccc2nc(-c3cccs3)c(-c3cccs3)nc2c1` was tested. Which Potency did it give?
A: inactive

Q: With `CC(C)(C)OC(=O)N[C@@H](Cc1ccc(OS(=O)(=O)c2cccc3cnccc23)cc1)C(=O)N1CCCN(C(=O)OC(C)(C)C)CC1` as the molecule, how does the Potency read?
A: inactive

Q: Which Potency does the source give for `CC(C)(C)N=Cc1c(-c2ccccc2)no[n+]1[O-]` here?
A: inactive

Q: With `Cc1ccc(-c2cc(C(=O)NCc3ccccc3)c3ccccc3n2)cc1C` as the molecule, how does the Potency read?
A: inactive

Q: With `Cc1noc(C)c1-c1ccc2ncnc(NCc3ccccc3F)c2c1` as the molecule, how does the Potency read?
A: inactive

Q: `O=C(OCC#CCSc1nnc(-c2ccc3ccccc3c2)o1)c1ccc(F)c(F)c1` was tested. Which Potency did it give?
A: inactive

Q: How did the Potency turn out when `Cc1ccc(S(=O)(=O)Nc2ccccc2C(=O)Nc2nc(-c3ccccc3)cs2)cc1` was run?
A: inactive

Q: Which Potency does the source give for `Cc1ccc(S(=O)(=O)Nc2cnccc2C(=O)Nc2nc(-c3ccc(-c4ccccc4)cc3)cs2)cc1` here?
A: inactive

Q: How did the Potency turn out when `O=[S+]([O-])(c1ccc2c(c1)OCCO2)N1CCN([S+](=O)([O-])c2c(F)cc(O)cc2F)CC1` was run?
A: inactive

Q: With `O=C(Nc1ccc(-c2nc3ccccc3[nH]2)cc1)c1ccc(C(F)(F)F)cc1` as the molecule, how does the Potency read?
A: inactive

Q: Which Potency does the source give for `CCCN(CCC)C(=O)C(CCC(=O)OCCCN1CCN(CCOC(=O)Cc2c(C)n(C(=O)c3ccc(Cl)cc3)c3ccc(OC)cc23)CC1)NC(=O)c1ccccc1` (stereo not given) here?
A: inactive

Q: With `CCOC(=O)CCc1cc(F)c(S(=O)(=O)N2CCN(S(=O)(=O)c3ccc4c(c3)OCCO4)CC2)cc1F` as the molecule, how does the Potency read?
A: inactive

Q: For `Cc1cccc(CNc2ncnc3ccc(-c4ccccc4Cl)cc23)c1`, which Potency is on record?
A: inactive

Q: `CCNC(=O)c1ccc(-c2ccc3ncnc(NCc4ccc(C)o4)c3c2)o1` was tested. Which Potency did it give?
A: inactive

Q: With `O=C(Cc1ccccc1)Nc1nnc(-c2ccncc2)s1` as the molecule, how does the Potency read?
A: inactive

Q: With `O=C(OCC#CCSc1nnc(-c2ccc3ccccc3c2)o1)c1ccc(OC(F)(F)F)cc1` as the molecule, how does the Potency read?
A: inactive

Q: How did the Potency turn out when `Cc1c(P(=S)(c2ccccc2)c2ccccc2)c2ccccc2n1CCc1ccccc1` was run?
A: inactive

Q: Which Potency does the source give for `O=C(OCC#CCSc1nnc(-c2cccc3ccccc23)o1)C1CCC1` here?
A: inactive

Q: `COc1cc(-c2csc(N3CCC(C(N)=O)CC3)n2)cc(OC)c1OC` was tested. Which Potency did it give?
A: inactive

Q: For `FC(F)(F)c1cccc(-c2nc(NCc3ccc(-c4cccnc4)cc3)c3ccccc3n2)c1`, which Potency is on record?
A: inactive

Q: How did the Potency turn out when `S=c1[nH]c2ccccc2n1CCc1ccccc1` was run?
A: inactive

Q: For `CCCn1ncc(CN2CCCC(C(=O)c3cccc(OC(C)C)c3)C2)c1C` (stereo not given), which Potency is on record?
A: inactive

Q: `CC(C)c1ccccc1-c1nc(NCc2ccc(-c3cccnc3)cc2)c2sccc2n1` was tested. Which Potency did it give?
A: inactive

Q: With `COc1cccc(CNc2ccc(S(=O)(=O)Nc3nc4c(C)cccc4s3)cc2)c1O` as the molecule, how does the Potency read?
A: inactive

Q: `O=C1c2ccccc2C(=O)N1Cc1ccccc1` was tested. Which Potency did it give?
A: inactive

Q: For `COC1CC(O[C@H]2CC[C@]3(C)C4CC[C@]5(C)C(C6=CC(=O)OC6)=CCC56OC46CC[C@@H]3C2)OC(C)C1O[C@@H]1O[C@H](CO[C@@H]2O[C@H](CO)[C@@H](O)[C@H](O)[C@H]2O)[C@@H](O)[C@H](O)[C@H]1O` (stereo not given in full), which Potency is on record?
A: inactive

Q: With `COc1cccc(NC(=S)N2CCN(c3ccc(C(F)(F)F)cc3[N+](=O)[O-])CC2)n1` as the molecule, how does the Potency read?
A: inactive

Q: With `COC(=O)c1ccccc1NC(=O)c1ccc(C#N)cc1` as the molecule, how does the Potency read?
A: inactive

Q: Which Potency does the source give for `CCN(CC)CCCCn1c(-c2ccccc2)nc2c(NCCOC)nc(C)nc21` here?
A: inactive
